“And” between values parts separate entries of the source, which are not always exact repeats. Equal entries are not always repeated. More than one record can exist for a structure, and the calls need not agree. The source made the active and inactive calls. How the source made its calls: active means hit-call score of the fitted dose curve at least 0.9, where 1 is the maximum; inactive means score below 0.9.
Key:
[1] = ATG_GLI_CIS: Attagene CIS-FACTORIAL HepG2 Assay for human Zinc Finger Protein GLI1 (AID 2282945); settings: HepG2, Attagene cis-factorial reporter mRNA, GLI element; actives raise or lower the signal
Procedure, shortened: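 HepG2 cells transiently transfected with cis-promoter multiplexed reporter units report endogenous transcription factor activity. After 24 h chemical exposure, reporter mRNA was quantified by RT-PCR, 6-FAM labelling, HpaI digestion and capillary electrophoresis, with bidirectional fitting against DMSO.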

[2] = ATG_GRE_CIS: Attagene CIS-FACTORIAL HepG2 Assay for human Glucocorticoid Response Elements (GRE) (AID 2282947); settings: HepG2 GRE cis-reporter, Attagene multiplex mRNA; actives raise or lower the signal
Procedure, shortened: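 Cells (HepG2) bearing transfected cis-promoter reporter transcription units were treated with chemical for 24 hours. Reporter mRNA was measured via RT-PCR with capillary electrophoresis, and activity was fitted in both directions relative to DMSO.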

[3] = ATG_ISRE_CIS: Attagene CIS-FACTORIAL HepG2 Assay for human Interferon Regulatory Factor 1 (IRF1) binding to an Interferon-Stimulated Response Element (ISRE) (AID 2282948); settings: HepG2 ISRE cis-reporter (Attagene), mRNA transcription readout; actives raise or lower the signal
Procedure, shortened: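 Multiplexed mRNA reporter readout in human liver HepG2 cells: cis-element-driven reporters transfected, compound added for 24 h, transcripts amplified, fluorescently labelled and sized by capillary electrophoresis; curve fitting bidirectional against DMSO.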

[4] = ATG_M_32_CIS: Attagene CIS-FACTORIAL HepG2 Assay for M32 Transcription Factor (Internal Marker) (AID 2282949); settings: HepG2 Attagene cis-factorial M32 reporter, mRNA; actives raise or lower the signal;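 further: background control marker of the multiplexed CIS panel rather than a real target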
Procedure, shortened: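 HepG2 transfectants (cis-regulated reporter transcription units) dosed 24 h. Reporter mRNA by RT-PCR plus CE, analysed as gain or loss relative to DMSO.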

[5] = ATG_M_06_CIS: Attagene CIS-FACTORIAL HepG2 Assay for M06 Transcription Factor (Internal Marker) (AID 2282950); settings: HepG2 Attagene CIS-FACTORIAL M06 internal marker reporter; actives raise or lower the signal
Procedure, shortened: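 HepG2 cells transiently transfected with cis-regulated multiple reporter transcription units were exposed to chemical for 24 h; reporter mRNA was quantified by RT-PCR, 6-FAM primer labelling, HpaI digestion and capillary electrophoresis, fitted bidirectionally against DMSO.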

[6] = target: Hypoxia-inducible factor 1-alpha (Homo sapiens) (UniProt Q16665); assay: ATG_HIF1a_CIS: Attagene CIS-FACTORIAL HepG2 Assay for human Hypoxia Inducible Factor 1 (HIF1A) (AID 2282951); settings: HepG2 Attagene cis-factorial HIF1a reporter transcription; actives raise or lower the signal
Procedure, shortened: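 Endogenous-TF cis reporter readout, human HepG2 cells, 24 h incubation; mRNA detected via RT-PCR and capillary electrophoresis fluorescence; DMSO-normalised bidirectional fitting.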

[7] = target: Hepatocyte nuclear factor 6 (Homo sapiens) (UniProt Q9UBC0); assay: ATG_HNF6_CIS: Attagene CIS-FACTORIAL HepG2 Assay for human Hepatocyte Nuclear Factor 6 (HNF6) (AID 2282952); settings: HepG2 Attagene cis-factorial HNF6 reporter transcription; actives raise or lower the signal
Procedure, shortened: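 Endogenous factor activity read in transiently transfected HepG2 via promoter-regulated reporter transcripts. RNA harvested 24 h post-dosing, reverse-transcribed, PCR-amplified, FAM-labelled, HpaI-digested and resolved by capillary electrophoresis; fitted in both directions against DMSO.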

[8] = target: Heat shock factor protein 1 (Homo sapiens) (UniProt Q00613); assay: ATG_HSE_CIS: Attagene CIS-FACTORIAL HepG2 Assay for human Heat Shock Transcription Factor 1 (HSE) (AID 2282953); settings: HepG2 HSE cis-reporter, Attagene RNA transcription; actives raise or lower the signal
Procedure, shortened: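 HepG2 cells transiently transfected with multiple reporter transcription units under cis-regulatory promoter control, measuring endogenous transcription factor activity. After 24 h chemical exposure, reporter mRNA quantified by RT-PCR, fluorescent labelling, HpaI digestion and capillary electrophoresis; bidirectional fit versus DMSO.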

[9] = ATG_MRE_CIS: Attagene CIS-FACTORIAL HepG2 Assay for human Metal Responsive Element (MRE) (AID 2282954); settings: HepG2 MRE cis-reporter transcription, Attagene multiplex; actives raise or lower the signal
Procedure, shortened: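 Cells were transfected with cis-promoter reporter transcription units, then dosed for 24 h. RNA was reverse-transcribed, amplified, fluorescently labelled and resolved by capillary electrophoresis, and activity was fitted in both directions relative to DMSO.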

[10] = ATG_PBREM_CIS: Attagene CIS-FACTORIAL HepG2 Assay for human Phenobarbital-responsive Enhancer Module (PBREM) (AID 2282955); settings: HepG2 PBREM cis-reporter, Attagene multiplexed transcription; actives raise or lower the signal
Procedure, shortened: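 Readout: reporter mRNA, fluorescent RT-PCR fragments separated by capillary electrophoresis. System: HepG2 transiently transfected with cis-regulated reporter units. Exposure: 24 h. Analysis: bidirectional, DMSO baseline.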

[11] = target: Paired box protein Pax-6 (Homo sapiens) (UniProt P26367); assay: ATG_Pax6_CIS: Attagene CIS-FACTORIAL HepG2 Assay for human Paired Box 6 (PAX6) (AID 2282956); settings: HepG2 CIS-FACTORIAL PAX6 reporter transcription, RNA readout; actives raise or lower the signal
Procedure, shortened: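 Fluorescent RT-PCR products separated by capillary electrophoresis report PAX6-linked promoter mRNA in HepG2 cells 24 h post-dose. Curves fitted bidirectionally, DMSO as negative control.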

[12] = ATG_PXRE_CIS: Attagene CIS-FACTORIAL HepG2 Assay for human Pregnane X Receptor Element (PXRE) (AID 2282957); settings: HepG2 Attagene CIS-FACTORIAL PXRE reporter, mRNA; actives raise or lower the signal
Procedure, shortened: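 Reporter transcripts under endogenous PXR-responsive cis-regulation quantified from total RNA of transfected HepG2 cells 24 h post-dosing, via RT-PCR with fluorescent primer extension and capillary electrophoresis. Gain or loss of signal fitted against DMSO baseline.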

[13] = ATG_PPRE_CIS: Attagene CIS-FACTORIAL HepG2 Assay for human Peroxisome Proliferator-activated Response Element (PPRE) (AID 2282958); settings: HepG2 PPRE cis-element reporter, Attagene transcription factor profiling; actives raise or lower the signal
Procedure, shortened: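 After human HepG2 hepatoma cells were transiently transfected with cis-promoter reporter constructs, they were exposed to test chemicals for 24 hours. Reporter RNA was then reverse-transcribed, PCR-amplified, FAM-labeled, HpaI-digested and quantified by capillary electrophoresis.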

[14] = ATG_RORE_CIS: Attagene CIS-FACTORIAL HepG2 Assay for human RAR-related Orphan Receptor Element (RORE) (AID 2282959); settings: HepG2 Attagene cis-factorial RORE reporter, mRNA; actives raise or lower the signal
Procedure, shortened: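 Measured here: transcript induction of a cis-regulated reporter in HepG2 cells transiently transfected via FuGene 6. After 24 h, RNA was processed by RT-PCR and fluorescent capillary electrophoresis; DMSO defined baseline activity.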

[15] = ATG_Sox_CIS: Attagene CIS-FACTORIAL HepG2 Assay for human SRY-box transcription factor (SOX) (AID 2282960); settings: HepG2 Attagene cis-factorial SOX reporter, mRNA; actives raise or lower the signal
Procedure, shortened: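 Using transiently transfected HepG2 cells, reporter transcription driven by cis elements was assessed 24 h after dosing. Signal was fluorescence of capillary-separated RT-PCR products, with DMSO defining baseline activity.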

[16] = target: Transcription factor Sp1 (Homo sapiens) (UniProt P08047); assay: ATG_Sp1_CIS: Attagene CIS-FACTORIAL HepG2 Assay for human Specificity Protein 1 (Sp1) (AID 2282961); settings: HepG2 Sp1 cis-reporter transcription, actives raise or lower the signal
Procedure, shortened: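 After transient transfection of HepG2 cells with cis-promoter reporter units and 24 h chemical treatment, reporter transcripts were quantified by RT-PCR and capillary electrophoresis fluorescence. Gain- and loss-of-signal fitted against DMSO.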

[17] = ATG_SREBP_CIS: Attagene CIS-FACTORIAL HepG2 Assay for human Sterol Regulatory Element Binding (SREBP) (AID 2282962); settings: HepG2 Attagene cis-factorial SREBP reporter, mRNA; actives raise or lower the signal
Procedure, shortened: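 Endogenous factor activity is measured in HepG2 through multiplexed reporter units under cis-element control. Following a 24 h incubation, reporter transcripts are reverse-transcribed, PCR-amplified and sized by capillary electrophoresis; activity is fitted in both directions relative to DMSO.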

[18] = target: Signal transducer and activator of transcription 3 (Homo sapiens) (UniProt P40763); assay: ATG_STAT3_CIS: Attagene CIS-FACTORIAL HepG2 Assay for human Signal Transducer and Activator of Transcription 3 (STAT3) (AID 2282963); settings: HepG2, Attagene cis-factorial STAT3 reporter transcription; actives raise or lower the signal
Procedure, shortened: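 HepG2, MRTU-transfected, 24 h dosing. RNA → RT → PCR → FAM label → HpaI → CE. Bidirectional fit vs DMSO.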

[19] = ATG_TA_CIS: Attagene CIS-FACTORIAL HepG2 Assay for human TA Basal Promoter (AID 2282964); settings: HepG2 Attagene CIS-factorial TA basal promoter reporter; actives raise or lower the signal
Procedure, shortened: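 HepG2 cells transiently transfected with multiplexed cis-promoter reporter units, dosed 24 h. Reporter mRNA measured by RT-PCR, 6-FAM labelling, HpaI digestion and capillary electrophoresis; bidirectional fit versus DMSO baseline, serving as background control.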

[20] = target: Bile acid receptor (Homo sapiens) (UniProt Q96RI1); assay: ATG_IR1_CIS: Attagene CIS-FACTORIAL HepG2 Assay for human Nuclear Receptor Subfamily 1 Group H Member 4 (NR1H4), IR1 submotif (AID 2282946); settings: IR1 reporter transcription, actives raise or lower the signal
Procedure, shortened: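 Readout: reporter transcript levels by RT-PCR with fluorescent capillary electrophoresis, from HepG2 cells transiently transfected with multiplexed cis-regulated reporters and dosed 24 h. Gain- or loss-of-signal fitted versus DMSO negative control.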

Measured: AC50

Chain of Heat shock factor protein 1 (Homo sapiens) (Q00613 whole entry, looked up): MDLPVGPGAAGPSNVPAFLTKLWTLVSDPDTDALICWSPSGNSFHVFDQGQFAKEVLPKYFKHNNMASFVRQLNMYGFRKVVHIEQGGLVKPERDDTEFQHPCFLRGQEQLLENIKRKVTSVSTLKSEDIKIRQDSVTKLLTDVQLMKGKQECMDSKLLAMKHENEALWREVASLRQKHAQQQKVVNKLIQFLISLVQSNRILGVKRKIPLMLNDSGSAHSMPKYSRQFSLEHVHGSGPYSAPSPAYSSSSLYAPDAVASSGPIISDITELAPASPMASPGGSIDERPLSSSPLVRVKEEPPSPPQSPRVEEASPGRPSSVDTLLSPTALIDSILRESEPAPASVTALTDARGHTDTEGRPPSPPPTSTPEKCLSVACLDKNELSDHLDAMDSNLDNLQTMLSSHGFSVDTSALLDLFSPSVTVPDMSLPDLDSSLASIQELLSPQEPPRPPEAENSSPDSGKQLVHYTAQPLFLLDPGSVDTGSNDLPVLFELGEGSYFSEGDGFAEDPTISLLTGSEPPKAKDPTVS
Chain of Signal transducer and activator of transcription 3 (Homo sapiens) (P40763 whole entry, looked up): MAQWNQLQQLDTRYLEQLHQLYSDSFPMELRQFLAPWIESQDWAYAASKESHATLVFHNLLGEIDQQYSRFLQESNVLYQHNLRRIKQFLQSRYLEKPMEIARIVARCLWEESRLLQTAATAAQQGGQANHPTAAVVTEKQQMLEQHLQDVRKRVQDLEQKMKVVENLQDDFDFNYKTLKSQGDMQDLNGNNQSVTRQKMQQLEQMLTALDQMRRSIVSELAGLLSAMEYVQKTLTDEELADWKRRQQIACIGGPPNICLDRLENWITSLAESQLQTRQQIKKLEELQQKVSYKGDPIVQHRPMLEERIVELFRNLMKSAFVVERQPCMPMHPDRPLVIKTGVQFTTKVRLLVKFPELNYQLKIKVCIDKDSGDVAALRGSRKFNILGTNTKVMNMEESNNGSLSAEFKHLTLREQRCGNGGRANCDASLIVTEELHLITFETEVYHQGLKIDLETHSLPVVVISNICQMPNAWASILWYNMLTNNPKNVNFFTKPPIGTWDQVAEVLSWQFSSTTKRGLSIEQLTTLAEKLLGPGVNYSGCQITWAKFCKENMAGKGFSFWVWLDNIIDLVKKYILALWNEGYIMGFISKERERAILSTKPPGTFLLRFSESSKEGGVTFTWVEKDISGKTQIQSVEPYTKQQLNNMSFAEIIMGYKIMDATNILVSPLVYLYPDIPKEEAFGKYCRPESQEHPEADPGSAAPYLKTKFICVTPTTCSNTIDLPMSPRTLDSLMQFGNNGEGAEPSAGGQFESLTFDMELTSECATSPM
Chain of Hypoxia-inducible factor 1-alpha (Homo sapiens) (Q16665 whole entry, looked up): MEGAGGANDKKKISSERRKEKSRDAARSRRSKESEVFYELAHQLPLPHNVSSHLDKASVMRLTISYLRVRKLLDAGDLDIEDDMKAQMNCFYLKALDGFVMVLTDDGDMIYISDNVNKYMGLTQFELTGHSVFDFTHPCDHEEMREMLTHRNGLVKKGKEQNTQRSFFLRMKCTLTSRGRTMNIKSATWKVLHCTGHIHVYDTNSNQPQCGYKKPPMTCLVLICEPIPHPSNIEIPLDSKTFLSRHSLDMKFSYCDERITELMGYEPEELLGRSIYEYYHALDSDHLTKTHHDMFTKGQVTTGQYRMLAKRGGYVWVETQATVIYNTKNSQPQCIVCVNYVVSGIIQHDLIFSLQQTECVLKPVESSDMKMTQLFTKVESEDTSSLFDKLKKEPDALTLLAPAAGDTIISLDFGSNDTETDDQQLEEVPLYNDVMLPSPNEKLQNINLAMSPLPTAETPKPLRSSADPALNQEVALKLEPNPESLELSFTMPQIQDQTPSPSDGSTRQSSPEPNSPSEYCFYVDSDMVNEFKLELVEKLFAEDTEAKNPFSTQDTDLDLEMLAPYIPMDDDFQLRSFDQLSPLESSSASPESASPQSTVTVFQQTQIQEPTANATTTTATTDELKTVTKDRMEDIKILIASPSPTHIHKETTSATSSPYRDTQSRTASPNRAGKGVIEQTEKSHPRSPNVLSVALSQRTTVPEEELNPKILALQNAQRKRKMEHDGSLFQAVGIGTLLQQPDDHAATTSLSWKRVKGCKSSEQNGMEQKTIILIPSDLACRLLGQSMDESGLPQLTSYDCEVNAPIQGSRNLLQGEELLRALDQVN
Chain of Transcription factor Sp1 (Homo sapiens) (P08047 whole entry, looked up): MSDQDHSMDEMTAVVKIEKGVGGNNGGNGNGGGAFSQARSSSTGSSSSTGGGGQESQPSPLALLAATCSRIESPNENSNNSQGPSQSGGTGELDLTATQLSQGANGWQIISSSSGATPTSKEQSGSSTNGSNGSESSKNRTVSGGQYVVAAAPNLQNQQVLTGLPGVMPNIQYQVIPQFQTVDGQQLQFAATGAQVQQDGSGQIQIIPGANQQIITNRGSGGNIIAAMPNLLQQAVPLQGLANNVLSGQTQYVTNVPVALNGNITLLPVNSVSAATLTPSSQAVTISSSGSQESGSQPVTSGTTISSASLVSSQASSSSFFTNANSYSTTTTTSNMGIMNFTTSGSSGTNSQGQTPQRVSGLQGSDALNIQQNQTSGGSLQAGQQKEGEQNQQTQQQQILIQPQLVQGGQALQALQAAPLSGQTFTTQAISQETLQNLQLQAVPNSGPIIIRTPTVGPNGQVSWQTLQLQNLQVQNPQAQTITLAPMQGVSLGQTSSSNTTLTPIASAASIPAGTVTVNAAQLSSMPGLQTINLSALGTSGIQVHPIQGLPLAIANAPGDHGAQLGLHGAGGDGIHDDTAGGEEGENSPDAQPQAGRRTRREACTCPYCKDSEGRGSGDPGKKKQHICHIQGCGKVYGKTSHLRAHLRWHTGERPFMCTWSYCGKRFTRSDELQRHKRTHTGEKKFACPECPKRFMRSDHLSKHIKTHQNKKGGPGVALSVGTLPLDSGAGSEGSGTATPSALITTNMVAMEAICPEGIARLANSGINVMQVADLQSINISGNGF
Chain of Hepatocyte nuclear factor 6 (Homo sapiens) (Q9UBC0 whole entry, looked up): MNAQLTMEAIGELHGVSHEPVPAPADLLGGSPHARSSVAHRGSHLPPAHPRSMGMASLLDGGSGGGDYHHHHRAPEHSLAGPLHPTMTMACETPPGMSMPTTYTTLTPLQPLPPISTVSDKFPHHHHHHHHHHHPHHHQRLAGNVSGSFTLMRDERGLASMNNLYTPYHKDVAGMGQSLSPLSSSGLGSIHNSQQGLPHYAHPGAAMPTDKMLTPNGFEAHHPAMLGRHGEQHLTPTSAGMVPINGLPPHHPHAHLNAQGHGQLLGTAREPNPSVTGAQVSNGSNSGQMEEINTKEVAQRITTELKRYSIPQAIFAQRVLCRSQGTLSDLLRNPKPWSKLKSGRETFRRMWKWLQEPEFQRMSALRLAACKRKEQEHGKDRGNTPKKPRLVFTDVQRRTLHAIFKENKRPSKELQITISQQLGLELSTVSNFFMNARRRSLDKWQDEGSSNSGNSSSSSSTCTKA
Chain of Paired box protein Pax-6 (Homo sapiens) (P26367 whole entry, looked up): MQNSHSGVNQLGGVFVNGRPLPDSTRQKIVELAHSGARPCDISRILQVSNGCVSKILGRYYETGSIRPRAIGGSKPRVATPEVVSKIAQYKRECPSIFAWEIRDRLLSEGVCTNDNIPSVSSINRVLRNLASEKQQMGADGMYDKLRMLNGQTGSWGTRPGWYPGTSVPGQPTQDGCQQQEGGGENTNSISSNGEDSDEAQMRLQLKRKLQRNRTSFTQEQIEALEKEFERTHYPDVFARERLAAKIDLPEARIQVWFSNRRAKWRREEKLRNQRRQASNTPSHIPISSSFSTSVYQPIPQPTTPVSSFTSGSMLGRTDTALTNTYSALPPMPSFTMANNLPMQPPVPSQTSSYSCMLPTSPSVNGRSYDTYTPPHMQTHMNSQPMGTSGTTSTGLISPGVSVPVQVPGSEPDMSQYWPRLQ
Chain of Bile acid receptor (Homo sapiens) (Q96RI1 whole entry, looked up): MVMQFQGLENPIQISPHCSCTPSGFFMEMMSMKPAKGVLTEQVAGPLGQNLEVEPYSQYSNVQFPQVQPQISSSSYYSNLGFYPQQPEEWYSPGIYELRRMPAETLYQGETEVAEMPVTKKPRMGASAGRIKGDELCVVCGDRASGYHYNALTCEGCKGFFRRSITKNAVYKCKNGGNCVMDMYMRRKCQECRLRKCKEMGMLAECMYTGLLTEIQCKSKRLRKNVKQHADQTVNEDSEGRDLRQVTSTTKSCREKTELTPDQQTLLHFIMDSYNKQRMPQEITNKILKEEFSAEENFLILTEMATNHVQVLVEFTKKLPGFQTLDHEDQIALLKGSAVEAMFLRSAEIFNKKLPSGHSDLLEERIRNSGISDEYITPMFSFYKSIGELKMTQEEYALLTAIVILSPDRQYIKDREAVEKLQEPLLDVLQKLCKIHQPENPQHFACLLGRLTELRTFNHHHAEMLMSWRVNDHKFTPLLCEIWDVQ

COS(C)(=O)=O
not listed: [20]
inactive: all other assays above

CC(C)C(=O)Nc1ccc([N+](=O)[O-])c(C(F)(F)F)c1
active: [8] 167 µM | [9] 100 µM | [12] 2.87 µM
not listed: [2] | [6] | [13]
inactive: all other assays above

Cc1ncc([C@@H](CCCCCCc2ccc3c(n2)NCCC3)CC(=O)O)cn1
active: [12] 27.6 µM
not listed: [2] | [7] | [10]
inactive: all other assays above

CCc1ccc(O)c(C(C)(C)C)c1
active: [6] 56.3 µM | [12] 15.9 µM
not listed: [10] | [13] | [20]
inactive: all other assays above

OCc1c[nH]c2ccccc12
active: [3] 27.1 µM and 140 µM and 32.2 µM | [6] 2.91 µM and 19.8 µM and 1.45 µM | [8] 176 µM [middle of 5 runs] | [10] 5.11 µM [middle of 4 runs] | [11] 6.46 µM and 23.1 µM and 38.2 µM | [12] 2.76 µM [middle of 5 runs] | [14] 2.51 µM [middle of 5 runs]
inactive: [1] | [20] | [3] | [4] | [5] | [6] | [10] | [11] | [15] | [16] | [17] | [18] | [19]

CC(C)CC(C)O (stereo unspecified)
not listed: [2] | [13]
inactive: all other assays above

OC[C@H]1O[C@@](CO)(O[C@H]2O[C@H](CO)[C@@H](O)[C@H](O)[C@H]2O)[C@@H](O)[C@@H]1O
not listed: [2] | [7]
inactive: all other assays above
